aSyn 5UTR inh – 5' untranslated region of α-synuclein, MLPCN primary screen; alpha-synuclein 5'UTR reporter, inhibitor activity; inhibition, % (tested at 7.5 µM); hit rate 0.82% among 300,000; AID 1813; in the data active = inhibition above about 60%;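 also: H4 neuroglioblastoma cells stably carrying SNCA 5'UTR luciferase fusion; 0% = DMSO wells and 100% = positive control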
KLF5 inhibitor – inhibitors of KLF5 expression | hit rate 0.23% among 290,000 | inhibition, % at 5 µM | DLD-1 KLF5 promoter-luciferase reporter, luminescence | AID 1700;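 active = inhibition above a per-plate limit of that plate's mean compound inhibition plus 3 SD, cut at about 60% in these data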;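 also: 0% = DMSO wells and 100% = LY294002 at 200 µM; higher means less KLF5 promoter-driven luciferase light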
APP transl inh – APP translation inhibition. SH-SY5Y APP 5'UTR-luciferase reporter, luminescence. inhibition, % at 2 µM. hit rate 0.82% among 190,000. AID 1285;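 active = inhibition above a set limit, derived from the sample mean plus 3 SD, cut at about 45% in these data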
Ba/F3 V617F tox – loss of viability in JAK2V617F-driven Ba/F3 cells; inhibition, % at 5.6 µM; AID 1446; hit rate 1.1% among 220,000; Ba/F3 EpoR-JAK2V617F viability, ATP luminescence;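 active = inhibition above the campaign mean plus 3 SD over all tested compounds, cut at about 24% in these data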;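 also: cytokine-independent growth of Ba/F3 cells driven by EpoR plus mutant JAK2; 0% = DMSO-treated cells and 100% = JAK inhibitor I control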
IEC-6 cytotox – IEC-6 cytotoxicity, counter-screen for KLF5 inhibitors; hit rate 0.78% among 290,000; inhibition, % at 5 µM; luminescence viability; in the data active = inhibition above about 22%;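 also: 0% = plate median of test compound wells and 100% = cytotoxic reference compound wells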
BaF3 tox – counter-screen for JAK2V617F inhibitors: parental Ba/F3 viability inhibitors | CellTiter-Glo ATP luminescence | inhibition, % at 5.6 µM | hit rate 1.1% among 220,000 | AID 1486;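 active = inhibition above a per-campaign cutoff, the mean inhibition of all tested compounds plus 3 SD, cut at about 27% in these data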;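 also: 0% = DMSO wells and 100% = JAK Inhibitor I control wells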
The depositor's hits bear a star; . = not tested or not shown. Shown are actives, neighbours in structure and some others; about 2.2% of the full set was active somewhere.

SMILES	aSyn 5UTR inh	KLF5 inhibitor	APP transl inh	Ba/F3 V617F tox	IEC-6 cytotox	BaF3 tox
COc1ccc(NS(=O)(=O)c2ccc(N3CCOCC3)c(NC(=O)C(C)C)c2)cc1	-18.2	8.2	-25.0	40.4*	10.7	57.6*
COC1CCCN(Cc2cn(C)nc2-c2ccc(Oc3ccccc3)cc2)C1 (stereo unspecified)	6.2	15.6	11.5	3.8	3.9	7.4
Cc1ccc(-c2nn3cnnc3c3ccccc23)cc1	15.1	-9.6	7.3	1.5	3.3	82.0*
Cc1ccc(N/C(N)=N/c2nc(CSc3nnc(C)s3)cc(=O)[nH]2)c(C)c1	83.5*	-29.0	93.4*	-0.7	9.4	3.6
CC(Cn1cnc2ccccc21)C(=O)O (stereo unspecified)	29.4	-32.4	55.8*	-4.0	-3.3	3.8
O=C(Nc1cccs1)Nc1c(F)c(F)c(F)c(F)c1F	6.6	-2.5	-19.0	42.6*	3.9	52.0*
Cn1c(-c2ccccc2)c(C(=O)CCl)c2ccccc21	28.2	-22.8	-12.0	0.8	2.9	5.2
Cc1c(C=O)c(=O)n(-c2ccccc2)n1-c1ccccc1	-14.4	-22.1	1.2	-4.7	-2.1	0.7
CCOCCCNC(=O)c1c(N)n(-c2ccc3c(c2)OCO3)c2nc3ccccc3nc12	20.7	-1.4	.	35.7*	21.5	59.9*
CN1/C(=C\C(=O)COc2ccc3c(c2)OCO3)C(C)(C)c2ccccc21	2.2	-9.2	3.1	64.0*	0.3	62.5*
COc1cc2ncnc(NCc3ccc(C)o3)c2cc1OC	13.9	-8.7	-4.3	0.6	9.6	3.1
C=C[C@]1(C)C[C@@H](OC(=O)CSCCN(CC)CC)[C@]2(C)C(C)CC[C@]3(CCC(=O)[C@H]32)[C@@H](C)[C@@H]1O (stereo partly specified)	1.5	.	.	.	.	.
NC(=O)c1nc(N2CCOCC2)nc(N2CCOCC2)n1	8.9	-19.0	-2.6	2.2	2.8	6.9
O=C(N/N=C/c1ccc(Br)s1)c1cccc([N+](=O)[O-])c1	69.8*	-22.1	44.0	-1.3	0.3	6.6
Cc1ccc(-c2nc(CSCC(=O)N3CCN(c4ccccn4)CC3)c(C)o2)cc1	21.7	-18.2	11.6	-3.4	-1.0	6.8
Cc1cccc2cc(C#N)c(N3CCC(O)CC3)nc12	-18.7	-29.9	-5.2	0.6	0.2	6.2
COc1cccc(-c2csc(N3CCN(C(=S)Nc4ccc(Cl)cc4)CC3)n2)c1	-32.2	-9.7	2.4	38.2*	6.1	38.5*
O=[N+]([O-])c1ccccc1CNC1CCCc2ccccc21 (stereo unspecified)	-5.8	-4.8	-14.1	-2.1	-3.9	1.6
CCOc1cc(/C=C2/NC(=O)N(Cc3ccccc3F)C2=O)ccc1O	-4.8	-19.4	25.1	95.2*	3.3	72.4*
COc1cc(/C=C2/SC(=S)N(Cc3ccccc3)C2=O)ccc1O	-67.3	-19.5	.	.	9.6	.
O=C(CCC(=O)Nc1ccc(Cl)cc1Cl)N/N=C/c1ccc([N+](=O)[O-])o1	12.7	-24.0	-6.2	3.0	-2.8	11.9
CC(C(=O)Nc1cccc(S(=O)(=O)N2CCOCC2)c1)N1CCN(C/C=C/c2ccccc2)CC1 (stereo unspecified)	23.9	-14.8	-2.4	27.7*	-6.7	30.3*
CCN1C(=O)C(=Cc2cccc(OC)c2Oc2ccc([N+](=O)[O-])cc2[N+](=O)[O-])SC1=S	80.3*	10.3	.	.	7.1	.
CCn1c(O)c(N=NC(=O)CNC(=O)Cc2ccccc2)c2ccccc21	-4.0	2.8	.	.	1.8	.
O=C(CCCN1C(=O)/C(=C\c2ccccc2)SC1=S)Nc1ccc(C(=O)O)cc1	22.1	14.2	.	.	9.3	.
SMILES	aSyn 5UTR inh	KLF5 inhibitor	APP transl inh	Ba/F3 V617F tox	IEC-6 cytotox	BaF3 tox
O=C(CCc1ccccc1)Nc1cc(Cl)ccc1O	-20.4	-24.0	-9.8	22.8	0.0	28.8*
O=C(Nc1ccc(-c2nc3ccccc3o2)cc1)C1CCCO1 (stereo unspecified)	-23.2	-118.6	-233.1	-4.2	2.6	4.3
O=C(Nc1nc(-c2ccccn2)cs1)c1ncc(Cl)c(Cl)c1Cl	-54.0	-8.2	-16.2	-0.7	-5.4	7.0
CC1=C(C(=O)OC(C)C)C(c2ccc3c(c2)OCO3)NC(=O)N1 (stereo unspecified)	3.1	3.8	.	.	-1.2	.
CN(C)CCC(=O)C(Cc1ccccc1)c1ccccc1 (stereo unspecified)	98.9*	.	.	.	.	.
CCn1c(=NC(=O)c2ccc(S(=O)(=O)N3CCOCC3)cc2)sc2cccc(OC)c21	9.8	-11.3	-7.2	34.8*	0.9	41.9*
COc1cccc(NC(=O)c2ccc3nc(C)sc3c2)c1	-238.7	-79.7	.	.	-0.1	.
CS(=O)(=O)Nc1cccc2cccnc12	.	-6.1	7.6	-1.8	1.3	-3.0
COc1ccc(-n2cc(-c3ccc(OC)c(OC)c3)[nH]c2=S)cc1	-7.5	-54.2	-12.6	-4.4	1.3	0.8
O=C(Nc1ccccc1)c1cccc(N2C(=O)C3C4C=CC(C5CC45)C3C2=O)c1 (stereo unspecified)	-20.3	-33.4	.	.	1.5	.
S=C(Nc1ccccc1)N(Cc1ccccc1)Cc1ccncc1	9.0	6.6	-2.8	-2.6	-1.2	5.3
O=C(Nc1nnc(-c2ccncc2)o1)c1ccc(Br)s1	9.9	-28.3	3.8	4.8	7.1	8.0
Cn1nc(CC(=O)Nc2ccc(N3CCN(C(=O)OC(C)(C)C)CC3)cc2)c2ccccc2c1=O	77.4*	10.7	9.6	49.6*	11.4	60.2*
COC(=O)c1ccc(C2/C(=C(/O)c3ccc4c(c3)CC(C)O4)C(=O)C(=O)N2Cc2ccncc2)cc1 (stereo unspecified)	18.7	-49.3	.	.	-1.6	.
CCCCCn1ccc(=N)cc1	18.5	-15.3	7.0	67.4*	-4.7	62.2*
COc1ccc2[nH]c(C)c(CCN(Cc3cccs3)C(=S)Nc3cccc(F)c3)c2c1	-18.2	-29.3	-2.0	44.9*	-4.7	51.1*
C#CC[N+](C)(C)CC#Cc1ccc(C)cc1	21.2	12.4	-4.2	41.4*	-4.2	37.3*
Cc1csc(NC(=O)CCNS(=O)(=O)c2ccc3c(c2)c(=O)n(C)c(=O)n3C)n1	11.4	-16.4	-14.4	-1.8	-7.3	94.4*
CC(C)c1ccc(NC(=O)C(c2ccc3c(c2)OCO3)N2CCN(C(=O)c3ccco3)CC2)cc1 (stereo unspecified)	10.3	5.8	-14.0	0.0	0.9	8.1
COc1ccc(N(CCC#N)C(=O)/C(C#N)=C/c2cccs2)cc1	-13.5	-20.8	4.0	-1.8	-2.9	3.4
CCN(CC)Cc1ccc(NC(=O)c2sc3cc(Cl)ccc3c2Cl)cc1	104.4*	-16.2	.	-0.1	-0.1	-0.5
Cc1[nH]c2ccccc2c1CCN(Cc1cccnc1)C(=S)Nc1cccc(F)c1	16.8	-7.4	-21.5	26.8*	1.6	29.7*
CCOC(=O)N1CCN(Cc2ccccc2Cl)CC1	.	-8.2	-15.3	1.2	1.8	1.3
CC(C)C(=O)n1nc(-c2cccnc2)nc1NCc1ccc(F)cc1	6.1	9.3	-1.6	-1.8	8.7	0.0

Bioassay records as filed in PubChem BioAssay.
